According to PubChem BioAssay (EPA / NIEHS):
Inconclusive results are not listed. Calls of active or inactive are those of the source. How the source made its calls: active means hit-call score of the fitted dose curve at least 0.9, where 1 is the maximum; inconclusive means response in the unintended direction; inactive means score below 0.9.

Tests used:
[1] = biological target: human Fibroblast Growth Factor Receptor 1 (FGFR1), FGFR1 (gene 2260) (UniProt P11362); assay: NVS_ENZ_hFGFR1: NovaScreen (NVS) Enzymatic Assay for human Fibroblast Growth Factor Receptor 1 (FGFR1) (AID 2283159);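 on AC50: hits lower the signal so potencies describe inhibitors of the kinase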
Chain of human Fibroblast Growth Factor Receptor 1 (FGFR1), FGFR1 (gene 2260) (P11362 whole entry, looked up): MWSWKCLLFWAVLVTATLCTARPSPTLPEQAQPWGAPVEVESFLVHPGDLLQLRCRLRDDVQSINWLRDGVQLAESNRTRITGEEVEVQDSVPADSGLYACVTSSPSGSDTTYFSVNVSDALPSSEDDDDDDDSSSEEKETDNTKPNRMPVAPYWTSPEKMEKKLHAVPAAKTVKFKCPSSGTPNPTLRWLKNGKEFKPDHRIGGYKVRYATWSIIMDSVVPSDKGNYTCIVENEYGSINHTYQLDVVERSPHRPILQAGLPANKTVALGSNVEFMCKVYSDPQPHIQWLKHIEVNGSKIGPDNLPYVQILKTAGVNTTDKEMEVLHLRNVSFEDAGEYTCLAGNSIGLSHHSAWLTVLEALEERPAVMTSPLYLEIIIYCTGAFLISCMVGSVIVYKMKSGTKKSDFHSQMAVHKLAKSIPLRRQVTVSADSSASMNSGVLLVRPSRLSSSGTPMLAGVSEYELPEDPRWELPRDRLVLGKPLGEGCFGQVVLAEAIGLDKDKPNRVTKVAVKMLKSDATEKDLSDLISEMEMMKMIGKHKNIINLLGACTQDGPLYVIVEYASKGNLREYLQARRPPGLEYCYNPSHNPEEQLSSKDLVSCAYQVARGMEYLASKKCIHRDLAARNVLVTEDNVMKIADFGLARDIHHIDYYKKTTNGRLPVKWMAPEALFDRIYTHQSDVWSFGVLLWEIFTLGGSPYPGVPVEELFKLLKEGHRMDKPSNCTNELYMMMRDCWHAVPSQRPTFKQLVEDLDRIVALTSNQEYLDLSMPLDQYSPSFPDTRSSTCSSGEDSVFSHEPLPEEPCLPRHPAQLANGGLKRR
Summary of the method: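 Cell-free recombinant kinase with fluorescent substrate, product separated by electrophoretic mobility shift; read 1 hour after dosing, loss of signal relative to DMSO. Initial screen in duplicate at 25 uM, actives followed in concentration series.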

[2] = system: rat Monoamine Oxidase, MAO-A, Central (MAOAC), gene 29253; assay: NVS_ENZ_rMAOAC: NovaScreen (NVS) Enzymatic Assay for rat Monoamine Oxidase, MAO-A, Central (MAOAC) (AID 2283243);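 further: potency refers to inhibition seen as signal drop below DMSO baseline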
Summary of the method: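 Enzyme from rat brain, cell-free radiodetection format. Counts taken at 1.5 h; activity fitted against DMSO baseline, loss of signal marking inhibition. Confirmatory concentration series followed the 25 uM duplicate screen.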

[3] = biological target: rat CYP1A2, Cyp1a2 (gene 24297) (UniProt P04799); assay: NVS_ADME_rCYP1A2: NovaScreen (NVS) CYP450-related Enzyme Activity (ADME) Assay for rat CYP1A2 (AID 2283115)
Chain of rat CYP1A2, Cyp1a2 (gene 24297) (P04799 whole entry, looked up): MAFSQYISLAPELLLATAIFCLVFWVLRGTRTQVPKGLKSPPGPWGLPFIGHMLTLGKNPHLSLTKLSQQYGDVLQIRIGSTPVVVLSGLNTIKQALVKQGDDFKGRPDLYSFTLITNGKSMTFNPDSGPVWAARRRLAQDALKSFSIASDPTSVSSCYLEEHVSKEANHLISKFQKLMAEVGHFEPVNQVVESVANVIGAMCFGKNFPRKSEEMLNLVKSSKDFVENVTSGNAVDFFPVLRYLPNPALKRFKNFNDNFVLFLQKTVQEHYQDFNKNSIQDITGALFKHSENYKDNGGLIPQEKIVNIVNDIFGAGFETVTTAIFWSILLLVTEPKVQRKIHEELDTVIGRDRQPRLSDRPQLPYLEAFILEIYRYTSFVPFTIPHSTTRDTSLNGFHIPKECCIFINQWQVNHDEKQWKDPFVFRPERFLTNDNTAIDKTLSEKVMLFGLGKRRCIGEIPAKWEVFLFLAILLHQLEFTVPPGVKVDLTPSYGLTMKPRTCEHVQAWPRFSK
Summary of the method: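 Primary testing ran in duplicate at 10 uM, with actives re-tested across concentration series. Fluorescence intensity from substrate turnover by recombinant protein, measured 1 hour post-dosing, with signal loss scored against acetonitrile vehicle.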

[4] = biological target: human Acetylcholinesterase (AChE), ACHE (gene 43) (UniProt P22303); assay: NVS_ENZ_hAChE: NovaScreen (NVS) Enzymatic Assay for human Acetylcholinesterase (AChE) (AID 2283129)
Chain of human Acetylcholinesterase (AChE), ACHE (gene 43) (P22303 whole entry, looked up): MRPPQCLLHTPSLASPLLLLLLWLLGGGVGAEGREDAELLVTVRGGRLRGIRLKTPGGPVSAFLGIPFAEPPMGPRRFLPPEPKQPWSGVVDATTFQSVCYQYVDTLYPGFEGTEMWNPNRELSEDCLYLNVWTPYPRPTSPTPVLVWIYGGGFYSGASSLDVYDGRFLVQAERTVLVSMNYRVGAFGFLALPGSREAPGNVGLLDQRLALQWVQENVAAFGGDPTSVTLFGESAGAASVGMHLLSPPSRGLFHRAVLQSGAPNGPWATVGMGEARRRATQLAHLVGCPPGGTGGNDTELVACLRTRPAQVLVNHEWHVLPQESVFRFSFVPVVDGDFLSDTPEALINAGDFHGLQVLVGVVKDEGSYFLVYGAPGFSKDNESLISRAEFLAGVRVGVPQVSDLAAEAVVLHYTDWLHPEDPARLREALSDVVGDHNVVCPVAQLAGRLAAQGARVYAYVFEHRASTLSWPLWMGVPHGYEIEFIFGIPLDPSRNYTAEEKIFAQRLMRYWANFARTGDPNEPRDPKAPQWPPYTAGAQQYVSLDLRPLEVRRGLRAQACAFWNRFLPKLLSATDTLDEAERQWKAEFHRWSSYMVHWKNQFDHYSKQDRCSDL
Summary of the method: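 Actives from a duplicate single-point screen (25 uM) were followed up in concentration series. Enzyme activity read by absorbance (colorimetric) 0.33 hour after dosing, cell-free, normalized to DMSO, with loss of signal scored.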

[5] = biological target: human Phosphatase and Tensin Homolog (PTEN), PTEN (gene 5728) (UniProt P60484); assay: NVS_ENZ_hPTEN: NovaScreen (NVS) Enzymatic Assay for human Phosphatase and Tensin Homolog (PTEN) (AID 2283203)
Chain of human Phosphatase and Tensin Homolog (PTEN), PTEN (gene 5728) (P60484 whole entry, looked up): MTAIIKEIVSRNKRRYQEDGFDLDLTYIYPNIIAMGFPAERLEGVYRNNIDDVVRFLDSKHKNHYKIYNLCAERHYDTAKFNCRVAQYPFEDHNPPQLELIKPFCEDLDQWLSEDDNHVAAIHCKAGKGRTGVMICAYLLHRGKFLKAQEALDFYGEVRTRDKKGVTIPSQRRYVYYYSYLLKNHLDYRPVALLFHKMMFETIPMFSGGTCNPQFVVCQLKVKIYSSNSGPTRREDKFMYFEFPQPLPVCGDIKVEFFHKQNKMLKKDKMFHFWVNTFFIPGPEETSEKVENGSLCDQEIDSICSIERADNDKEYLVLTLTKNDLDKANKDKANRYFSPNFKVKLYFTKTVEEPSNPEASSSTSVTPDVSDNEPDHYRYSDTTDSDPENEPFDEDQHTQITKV
Summary of the method: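 Loss of fluorescent product signal after mobility-shift separation reports PTEN activity, recombinant human enzyme, 1 h after compound addition. Single 25 uM duplicate screen, then concentration-response on actives; DMSO baseline.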

[6] = system: rat Monoamine Oxidase, MAO-A, Peripheral (MAOAP), gene 29253; assay: NVS_ENZ_rMAOAP: NovaScreen (NVS) Enzymatic Assay for rat Monoamine Oxidase, MAO-A, Peripheral (MAOAP) (AID 2283237)
Summary of the method: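 Scintillation counting tracked MAO-A activity in a cell-free rat liver mitochondrial membrane prep, read 1.17 hours after compound addition. Single-point duplicate testing at 25 uM preceded concentration-response follow-up; activity was fitted relative to DMSO.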

CCCCCCCCCC(=O)O
outcome [1]: inactive

Cc1nc(-c2ccc3c(c2)CCN(CCC2CCC(NC(=O)/C=C/c4ccc(F)cc4)CC2)CC3)no1 (centres undefined)
outcome [2]: inactive

COC(=O)CSc1cc(N=c2sc(=O)n3n2CCCC3)c(F)cc1Cl
outcome [3]: inactive

CSc1ccc(Oc2ccc(S(N)(=O)=O)cc2CN(C)C)cc1C
outcome [4]: inactive

c1ccc2c(c1)c1cccc3ccc4cccc2c4c31
outcome [3]: inactive

N#CSCSc1nc2ccccc2s1
outcome [5]: inactive
AC50 [6]: 25 µM (active)
AC50 [2]: 45.9 µM (active)

CCN(CC)CCOc1ccc(C(=C(Cl)c2ccccc2)c2ccccc2)cc1
AC50 [1]: 27.1 µM (active)

OCCCCl
outcome [5]: inactive

CCCOc1sc(C(=O)N2CCC(c3cc(CN)ccc3F)CC2)c(C)c1Br
outcome [4]: inactive
AC50 [6]: 2.6 µM (active)
AC50 [2]: 0.439 µM (active)

CN(C)c1ccc(C(=C2C=CC(=[N+](C)C)C=C2)c2ccc(N(C)C)cc2)cc1
AC50 [4]: 6.48 µM (active)
AC50 [2]: 25 µM (active)

CC1CCC(C(C)(C)O)CC1 (centres undefined)
AC50 [5]: 1.56 µM (active)

OCCCc1cccnc1
outcome [5]: inactive

O=C(O)Cn1c(=O)n(Cc2ccc(Br)cc2F)c(=O)c2ccc(Cl)cc21
outcome [1]: inactive

COCC(C)OCC(C)O (centres undefined)
outcome [1]: inactive
outcome [5]: inactive

NC(=NCCCCCCN=C(N)/N=C(\N)Nc1ccc(Cl)cc1)/N=C(\N)Nc1ccc(Cl)cc1
AC50 [2]: 20.5 µM (active)

COc1cc(C(=O)NC2CCN(C)CC2)ccc1Nc1ncc2c(n1)N(C1CCCC1)CC(F)(F)C(=O)N2C
AC50 [4]: 23.4 µM (active)

CN(C)C(=O)C1(N2CCCCC2)CCN(CC[C@@]2(c3ccc(Cl)c(Cl)c3)CN(C(=O)c3ccccc3)CCO2)CC1
AC50 [4]: 4.93 µM (active)

CN(C)c1ccc(N=NS(=O)(=O)O)cc1
outcome [1]: inactive
outcome [5]: inactive
AC50 [6]: 21.1 µM (active)
outcome [2]: inactive

CCCCCCCCCCCCCC[P+](CCCC)(CCCC)CCCC
AC50 [1]: 5.1 µM (active)

Oc1ccc2ccccc2c1
AC50 [6]: 12.9 µM (active)
AC50 [2]: 10.2 µM (active)

O=Cc1ccccc1C=O
outcome [6]: inactive

COCCOC[C@H](CC1(C(=O)NC2CCC(C(=O)O)CC2)CCCC1)C(=O)Oc1ccc2c(c1)CCC2 (some centres undefined)
outcome [1]: inactive

CCOC(=O)C1=NN(c2ccc(Cl)cc2Cl)C(C)(C(=O)OCC)C1 (centres undefined)
outcome [5]: inactive

CC[C@H](c1ccc(O)cc1)[C@@H](CC)c1ccc(O)cc1
AC50 [4]: 4.88 µM (active)

Oc1cc2ccccc2c2ccccc12
AC50 [6]: 3 µM (active)
AC50 [2]: 1.2 µM (active)

Nc1cccc2c(N)cccc12
AC50 [6]: 25 µM (active)

CCCCCCCCCCCCCCCCOS(=O)(=O)O
AC50 [4]: 16.8 µM (active)
AC50 [1]: 1.41 µM (active)

Clc1cc(Cl)c(-c2c(Cl)c(Cl)cc(Cl)c2Cl)cc1Cl
AC50 [5]: 12.5 µM (active)

O=C(O)c1cccc(N(Cc2cccnc2)c2ccc(OC(F)F)c(OC(F)F)c2)c1
AC50 [4]: 8.26 µM (active)

CCCN(CCC)C(=O)SCC
outcome [4]: inactive

CCOc1ccc2c(c1)C(C)=CC(C)(C)N2
outcome [1]: inactive
AC50 [2]: 16.6 µM (active)

CCN(Cc1cccnc1)C(=O)c1cccc(Cl)c1[C@]1(C)C(=O)N(Cc2ccc(OC)cc2OC)c2ccc(Cl)cc21
outcome [4]: inactive

CCCN(C1CCN(C(=O)C2CCNCC2)CC1)[C@@H]1CCc2ccc(OC)cc2C1
AC50 [4]: 35.2 µM (active)

CCCCCCCCCCCCc1ccccc1S(=O)(=O)O
AC50 [1]: 9.42 µM (active)
AC50 [5]: 13.5 µM (active)

O=C(c1ccc(O)cc1O)c1ccc(O)cc1O
AC50 [6]: 0.935 µM (active)

CCCCCCCCN(C)CCCCCCCC
AC50 [1]: 36.1 µM (active)

c1ccc2[nH]c(-c3cscn3)nc2c1
outcome [3]: inactive
outcome [6]: inactive

O=S1(=O)CC(Cl)(Cl)C(Cl)(Cl)C1
outcome [3]: inactive
outcome [2]: inactive
